# Assay results: article PMC4552634, “A New Set of Chemical Starting Points with Plasmodium falciparum Transmission-Blocking Potential for Antimalarial Drug Discovery” (PLoS ONE, 2015)
# About 3,200 (25%) of roughly 13,000 compounds showed an effect of 50% or more. Some of the results follow.
# System: P. falciparum stage V gametocytes
# Design: BacTiter-Glo ATP luminescence viability of purified stage V gametocytes in 384-well plates, per cent inhibition versus DMSO
# Conditions: 48 h, 5 µM; inhibitor
row,SMILES,% Inhibition
1,Cc1cc(C)c(S(=O)(=O)N2CCCCC(c3cccc(C(F)(F)F)c3)=N2)c(C)c1 [TCMDC-134550],-57.26%
2,CN(C)CCCOc1ccc(-c2nc(-c3ccc4c(c3)CCC4=NO)c(-c3ccncc3)[nH]2)cc1 [TCMDC-140742],7.087%
3,CC(=O)Nc1ccc(C(=O)Nc2cccc(-c3ccc(-c4nc5cc(F)ccc5[nH]4)s3)c2)cn1 [TCMDC-136833],-51.51%
4,CCOc1ccc2nc(C)cc(NN=Cc3ccncc3)c2c1 [TCMDC-142046],-27.59%
5,OC(CN(Cc1ccccc1)Cc1ccccc1)Cn1c2ccc(Cl)cc2c2cc(Cl)ccc21 (stereo not drawn) [TCMDC-125720],14.45%
6,Cc1ccccc1C1CCN(c2ncc(C(=O)NC3CC3)cc2Cl)CC1 [TCMDC-134609],14.1%
7,CCc1cn2c3c(cc(C(=O)N[C@@H](Cc4ccccc4)[C@H](O)CNCCOC)cc13)N(C)S(=O)(=O)CC2 [TCMDC-135799],12.82%
8,NC(=O)c1c(Cl)nc2ccccc2c1Cl [TCMDC-131373],-0.4742%
9,CN1CCC=C(C(=O)NCC(C)(C)c2nc(-c3ccc(Cl)c(O)c3)c(-c3ccncc3)[nH]2)C1 [TCMDC-140700],-7.132%
10,Cc1c(Cl)cccc1S(=O)(=O)Nc1cccc(CCN2CCC(N3CCCCC3)CC2)c1 [TCMDC-134064],56.09%
11,CCN1CCN(c2cc(C)c3cc(NC(=O)c4ccc(Br)o4)ccc3n2)CC1 [TCMDC-123600],1.193%
12,Oc1ccccc1-c1nc2cccnc2n1CCc1cccc(C(F)(F)F)c1 [TCMDC-135091],14.7%
13,O=C(Nc1cccc(-c2cccc(-c3nc4ccc(C(F)(F)F)cc4[nH]3)c2)c1)c1csnn1 [TCMDC-136902],10.49%
14,COc1cccc(NC(=O)c2ccc(NCCCN3CCC(C)CC3)c([N+](=O)[O-])c2)c1 [TCMDC-125690],0.09701%
15,CC(C)(C)c1cc2cc(Nc3ccnc4cc(-c5nccs5)ccc34)ccc2[nH]1 [TCMDC-138349],14.13%
16,O=C(Nc1ccccc1)Nc1cccc(-c2nn3c(OCC4CCCCN4)cccc3c2-c2ccncc2)c1 (stereo not drawn) [TCMDC-135465],63.4%
17,CCn1c(-c2nonc2N)nc2c(-c3cccc(NC(=O)Nc4cccc(C(F)(F)F)c4)c3)ncc(OCCCN)c21 [TCMDC-136178],94.17%
18,Cc1[nH]c(C)c(-c2ccc(OCCCCSc3ccncc3)cc2)c(=O)c1Br [TCMDC-135256],73.89%

row,SMILES,% Inhibition
1,CN(Cc1ccccc1)C1CCN(c2cc(NC(=O)c3cccc(F)c3)ccn2)CC1 [TCMDC-135000],-5.844%
2,Oc1ccc(CCNc2nc(NCc3ccccc3-c3ccc(F)cc3)nc(N3CCNCC3)n2)cc1 [TCMDC-133783],11.92%
3,CC1CCCN1Cc1cccc(-c2ccc(C(=O)NCCOc3ccccc3)s2)c1 (stereo not drawn) [TCMDC-133066],-6.821%
4,CC(C)[C@H](NC(=O)c1ccc(O)c(-c2cccc(C(F)(F)F)c2)c1)C(=O)NCCN1CCCCC1 [TCMDC-140815],44.47%
5,COc1ccc2nccc(N3CCN(CCNCc4ccc5c(n4)NC(=O)CS5)CC3)c2c1.Cl [TCMDC-141962],5.259%
6,CNC(=O)c1ccccc1Nc1nc(Nc2ccc(N3CCN(C)CC3)nc2)ncc1C [TCMDC-134123],57.48%
7,Cc1nn(-c2ccccc2)nc1C(=O)NC1CCN(CCNC(=O)c2ccc(Cl)c(Cl)c2)CC1 [TCMDC-141951],7.25%
8,COc1ccc(C2C(C(=O)Nc3cc(Cl)c(OC)cc3OC)c3ccccc3C(=O)N2C)cc1 (stereo not drawn) [TCMDC-123596],80.19%
9,O=C(COc1ccccc1)N(Cc1ccc(-c2ccc(CNC3Cc4ccccc4C3)cc2)cc1)C1CCNCC1 [TCMDC-141450],110%
10,CC1CC(C)CN(S(=O)(=O)c2cc(C(=O)Nc3cccc([N+](=O)[O-])c3)ccc2Br)C1 (stereo not drawn) [TCMDC-124626],-10.68%
11,CC(C)(C)NCc1cc(Nc2ccnc3cc(Cl)ccc23)ccc1F [TCMDC-135909],-17.74%
12,O=C(Nc1ccc(CCNCc2ccccc2)cc1)Nc1ccc(OC(F)(F)F)cc1 [TCMDC-141914],-0.1841%
13,O=C(Nc1cc2cc(-c3ccc(CN4CCCCC4)cc3)ccc2n2cnnc12)NC1CCCC1 [TCMDC-136882],63.39%
14,CC1(C)N=C(N)N=C(N)N1OCCCOc1c(Cl)cc(Cl)cc1Cl [TCMDC-131623],-2.968%
15,CCOc1cc(C)ccc1C1CCN(CCCCNC(=O)c2cnc(-c3ccc(C(F)(F)F)cc3)[nH]2)CC1 [TCMDC-138581],5.476%
16,COc1ccc(CN2CCC(CN3CC4(OC3=O)c3ccccc3-c3ccccc34)C2)c(O)c1 (stereo not drawn) [TCMDC-136069],30.12%
17,CC(C)Cn1c(Sc2ccc(C#N)c([N+](=O)[O-])c2)nnc1-c1ccccc1 [TCMDC-141918],17.88%
18,c1ccc2c(C3CCN(CCCCOc4ccc5c(c4)CCN(C4CCC4)CC5)CC3)c[nH]c2c1 [TCMDC-136242],103%
